# A selection: hits, their analogues and other compounds. The true share with any hit is near 7.8%.
# LASV entry inh – inhibitors of Lassa virus binding or cell entry | Lassa virus pseudotype entry inhibition, cell reporter | Potency, µM (top dose mostly 37.9 µM), for inactives: at the top dose activity change, negative = inhibition, usual class: inhibitors | hit rate 1.2% among 300,000 | AID 540256; calls by dose curve; tested in HEK293 cells; note: potency is the fitted concentration of half-maximal effect; nearly all actives have a fitted effect of over 50% in size
# Vaccinia Venus – vaccinia inhibition (Venus reporter) | hit rate 0.46% among 330,000 | Potency, µM (doses to about 36.5 µM), for inactives: top-dose activity change, negative = inhibition, hits mostly inhibitors | Vaccinia virus Venus reporter expression, fluorescence | AID 720580; calls by dose curve; tested in A549 cells; note: potency is the fitted concentration of half-maximal effect; nearly all actives have a fitted effect of over 30% in size
# HCMV antiviral – blocks human cytomegalovirus replication; hit rate 4.5% among 410,000; HFF cells, HCMV-luciferase reporter, 72 h; hits give low values; activity change, negative = inhibition, % at 57.5 µM; in the data active = activity change below about -60%; inconclusive = no clear call, values can overlap the other calls; inactive = above about -39%
#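 Human foreskin fibroblasts infected with luciferase-reporter HCMV at MOI 1 PFU/cell, compounds at two doses. Luciferase measured 72 h post infection; normalized to buffer-only basal and Salinomycin (10uM) controls.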
# Marburg entry inh – Marburg virus entry inhibition; Marburg virus pseudotyped entry inhibition, cell reporter; Potency, µM (doses to about 37.8 µM), for inactives: top-dose activity change, negative = inhibition, actives largely listed as inhibitors; hit rate 1.8% among 300,000; AID 540276; calls by dose curve; tested in HEK293 cells; note: potency is the fitted concentration of half-maximal effect
# HCV inhibitor – HCV inhibition; hit rate 3.4% among 340,000; AID 651820; Potency, µM (top dose mostly 41.8 µM), for the others: at the top dose activity change, negative = inhibition, usual class: inhibitors; Huh7.5.1 HCVcc-Cre infection, luciferase reporter, 44 h; active = well fitted inhibition curve with a large enough effect; inconclusive = small, poorly fitted or top-dose-only effect, or another doubt; inactive = no such curve, though single readings can be large or run the other way; note: potency is the fitted concentration of half-maximal effect
#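 After 44 h co-culture of compound, cells and HCVcc-Cre (~0.5 moi), substrate is added for 15 min at room temperature and luciferase measured over 15 sec. Cells were seeded at 1,000/well and pre-cultured 4 h.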
# VACV mCherry inh – inhibitors of vaccinia virus infection (mCherry reporter signal) | Vaccinia virus mCherry reporter infection, fluorescence | Potency, µM (titrated, usually from 36.5 µM), inactives show at the highest dose activity change, negative = inhibition, usual class: inhibitors | hit rate 0.63% among 310,000 | AID 720579; calls by dose curve; tested in A549 cells; note: potency is the fitted concentration of half-maximal effect; nearly all actives have a fitted effect of over 35% in size
# The depositor's hits bear a star; i = inactive; ? = inconclusive; . = no result given; ! = not confirmed by another sample; [ ] = another dose, or the depositor's remark. % is set by controls: 0 for no effect and ±100 for the full control effect.
SMILES,LASV entry inh,Vaccinia Venus,HCMV antiviral,Marburg entry inh,HCV inhibitor,VACV mCherry inh
Cc1cccc(-n2ncc3c(N4CCCC(C)C4)ncnc32)c1 (stereo not drawn),-22%[46.1 µM],2%,-35,.,.,-6%
CCCCOc1ccc(C(=O)Nc2nnc3n2CCS3)cc1,3%[46.1 µM],-16%,-1,.,.,-18%
O=C(Nc1cc(Cl)ccc1Cl)c1cc([N+](=O)[O-])cc(Br)c1O,.,-22%,.,.,.,-9%
O=C(N/N=C/c1cn(-c2ccccc2)nc1-c1cccnc1)c1cccnc1,.,.,-27,.,12%,.
CC12CCC(=O)N1C(C(=O)Nc1cc(C(F)(F)F)ccc1N1CCOCC1)CS2 (stereo not drawn),0%,-5%,-8,-6%,8.9µM*,-12%
O=C(Nc1nc(-c2cccs2)cs1)c1cccc(S(=O)(=O)N2CCCCC2)c1,-5%,?,105,?,11µM*,?
Cc1cc(Nc2cc(Cl)ccc2C)n2nc(-c3ccccc3)nc2n1,4%[46.1 µM],-9%,-32,-1%[46.1 µM],.,-10%
COc1cc(OC)c(NC(=O)c2noc3c2CSc2ccccc2-3)cc1Cl,?,1%,-28,-7%[46.1 µM],.,5%
O=C(CSc1n[nH]c(=O)n1C1CC1)Nc1cc(Cl)ccc1Oc1ccccc1,?,.,0,8.2µM*,?,.
COc1ccc(OC/C(O)=C(\C#N)c2nc3ccccc3[nH]2)cc1,22%,-8%,-9,10%,0%,-10%
COc1ccccc1OCCCCn1c(-c2ccc(Cl)cc2)nc2ccccc2c1=O,31%[46.1 µM],1%,-14,4%[46.1 µM],.,-4%
CCCc1cc(=O)oc2cc(OCC(=O)NCCc3c[nH]c4ccccc34)ccc12,.,?,?,.,4.5µM*,?
COC(=O)[C@@H]1CC[C@H](C)[C@@H](c2ccc(C)cc2)N1C(=O)c1ccc(C=NO[C@@H](C)c2cn([C@H](CO)Cc3ccccc3)nn2)cc1,-7%[14.3 µM],.,.,5%[14.2 µM],.,.
COc1ccc(C2C(C#N)=C3NC(=O)c4c(sc5c4CCCCC5)N3C3=C2C(=O)CC(C)(C)C3)cc1 (stereo not drawn),23µM*,.,-4,?,?,.
CNS(=O)(=O)c1cc(-c2nn3c(C)nnc3c3ccccc23)ccc1C,-16%[46.1 µM],-20%,-62*,.,.,-20%
CCOc1ccc(CNC(=O)CN2N=C(c3ccccc3)CCC2=O)cc1OC,?,0%,6,.,.,-8%
CC=COC(=O)N[C@@H](c1cccc(C)c1)[C@]1(C(=O)OCC)CCCC1=O,.,.,.,13%[14.2 µM],.,.
COc1ccc(-c2nc3ccccn3c2NC2CCCCC2)cc1SC1CCCCC1,.,?,-99*,.,?,?
COCCN1CCN(c2nc(C(=O)Nc3ccc(F)c(Cl)c3)cs2)C1=O,.,.,-18,.,.,.
CCOC(=O)c1c(C)oc2c1c(C(c1ccccc1)N1CCOCC1)c(O)c1ccccc12 (stereo not drawn),23µM*,.,198,?,?,.
O=C(Nc1ccc([N+](=O)[O-])cc1Cl)c1cc(Cl)cc(Cl)c1O,.,?,.,.,.,8.9µM*
CNC(=O)Oc1ccc(-c2cn3cc(Cl)ccc3n2)cc1,7.3µM*,-10%,?,8.2µM*,?,-7%
COC(=O)C1=C(c2ccc(OCc3ccccc3)cc2)C[C@@H]2CC[C@H]1N2C(=O)NCc1ccc(OC)c(OC)c1,.,?,-61*,.,10µM*,?
CN1CCCCCC1C(=O)NCC1Cc2cc(-c3cnccn3)ccc2O1 (stereo not drawn),.,-15%,.,.,.,i
COc1cccc(C2c3c(C)nn(-c4ccc([N+](=O)[O-])cc4)c3N=C3C(=O)Nc4ccccc4N32)c1 (stereo not drawn),?,-3%,-21,-2%[46.1 µM],?,3%
SMILES,LASV entry inh,Vaccinia Venus,HCMV antiviral,Marburg entry inh,HCV inhibitor,VACV mCherry inh
COc1ccc2cc(C(=O)C3CCCN(Cc4cnc(N5CCOCC5)s4)C3)ccc2c1 (stereo not drawn),-29%[46.1 µM],-21%,-65*,?,?,?
COC(=O)C1=C(c2cccc(OCc3ccccc3)c2)C[C@@H]2CC[C@H]1N2C(=O)NCc1ccc(F)cc1,.,?,-35,.,?,-20%
CCOc1ccccc1NC(=O)c1ccc2c(Cl)c3c(nc2c1)CCC3,19%[46.1 µM],-16%,31,?,.,-24%
COc1cccc(C(=O)Nc2nc(-c3ccc(S(=O)(=O)N4CCOCC4)cc3)cs2)c1,11µM*,-26%,-88*,?,10µM*!,-25%
Cc1ccc(CN2CCN(Cc3ccncc3)CC2CCO)o1 (stereo not drawn),20%[46.1 µM],-4%,-1,3%[46.1 µM],21%,i
COc1ccc(-n2ncc3c2ncn2nc(COc4ccc(Cl)cc4)nc32)cc1,-29%[46.1 µM],-8%,-6,19%[46.1 µM],.,-10%
O=C([O-])c1cc(-c2ccccc2)cc(-c2ccccc2)[n+]1Cc1ccccc1,.,.,-79*,.,-6%,.
CCC1C(=O)NCCN1Cc1ccc2c(c1)CN(Cc1ccc(OC)cc1OC)CCO2 (stereo not drawn),.,1%,.,.,.,-10%
COc1ccc(/C=C\c2onc(C)c2S(=O)(=O)N2CCC(C(=O)Nc3ccccc3OC)CC2)cc1,4%[46.1 µM],-12%,-28,-15%[46.1 µM],.,-8%
CCN(CC)CCNC(=O)c1c2c(nc3ccccc13)C(=O)N(C1CCCCC1)C2,-9%[46.1 µM],-11%,16,.,.,-9%
COc1cccc(C2C(C(=O)Nc3cccnc3)=C(C)Nc3nnnn32)c1OC (stereo not drawn),-20%,.,-69*,?,-5%,.
O=C(C1CCCCC1)N1CCc2[nH]c3ccc(F)cc3c2C1,.,.,-7,.,-9%,.
CCCS(=O)(=O)N1CCC(N2CCN(Cc3ccc(F)cc3)C(=O)C2=O)CC1,-7%[46.1 µM],0%,-5,.,.,-3%
CCOC(=O)[C@]12CCCC=C1N(Cc1ccc3c(c1)OCO3)C(=O)[C@H](CC(=O)NCc1cccc(C(F)(F)F)c1)C2,.,?,-65*,.,.,?
CCOC(=O)c1c(NC(=O)COC(=O)c2nccnc2N)sc2c1CCC2,.,.,34,.,?,.
O=C(CSc1n[nH]c(=O)n1C1CC1)Nc1ccccc1,.,.,-4,.,10%,.
CN(C(=O)CSc1nnc(-c2ccccc2F)o1)C1CCCCC1,29%[46.1 µM],3%,13,1%[46.1 µM],.,9%
COc1ccc2sc(-c3ccc(SC)cc3)c(C#CC(C)(C)O)c2c1,.,?,42,.,2.8µM*,?
CCOC(=O)c1c(C)n(C)c2ccc(OCC(O)CNCCc3ccccc3)cc12 (stereo not drawn),.,.,-36,.,13µM*,.
CC1CCCCC1OCCNC(=O)c1ccco1 (stereo not drawn),.,.,.,13%[46.1 µM],.,.
Cc1cccc(C)c1NC(=O)Cn1c(SCC(=O)NCc2ccccc2)nc2ccccc21,-7%[46.1 µM],-2%,-5,.,.,-14%
COc1ccc(CN([C@H](CO)CC(C)C)S(=O)(=O)N(Cc2ccccc2)[C@H](CO)CC(C)C)cc1,.,13µM*,-89*,.,?,?
O=c1[nH]c2ccccc2n1C1CCN(C(c2ccccc2)c2nnnn2-c2ccc3c(c2)OCCO3)CC1 (stereo not drawn),.,-27%,-86*,.,.,-18%
O=C(NCCCCc1ccccc1)Nc1cccc(F)c1,?,-24%,?,5%[46.1 µM],-10%,-17%

# Assay outcomes (PubChem BioAssay)
